Laboratory results from PubChem BioAssay.
The source made the active and inactive calls. Unless noted, no rule for the calls is given here.

What was measured:
[1] = test system: Wnt5a (protein binding on small-molecule microarray); assay: small molecules binding Wnt5a protein – biophysical, small-molecule microarray, 635/667 nm fluorescence, primary screen (AID 1142); conditions: 635 nm fluorescence, higher = more signal;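 also: fluorescence read at 667 nm with signal to noise per printed feature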
[2] = ATP-based viability of Huh7 replicon cells – cell-based, CellTiter-Glo luminescence, basal, 48 h, cytotoxicity control for HCV replication inhibitor project, primary screen (AID 1143); conditions: higher = more signal, called active from +8 up or from −8 down;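 also: Huh7 hepatoma cells carrying a hepatitis C replication reporter with no stimulus; test concentration not given here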
[3] = Pseudomonas biofilm growth suppression – PAO1 strain, BacTiter-Glo luminescence, LB-PBS, primary screen (AID 1144); conditions: P. aeruginosa PAO1 biofilm, 12 h, higher = more signal
[4] = basal CRE-LacZ reporter activity in PC12 – cell-based, unstimulated, primary screen (AID 1145); conditions: no forskolin, luminescence, 4.5 h, higher = more signal, called active from +8 up or from −8 down
[5] = forskolin-driven CRE-LacZ activity in PC12 – cell-based, CRE-LacZ reporter, forskolin-stimulated, primary screen (AID 1146); conditions: luminescence, 4.5 h, higher = more signal, called active from +8 up or from −8 down;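 also: PC12 cells with 6xCRE LacZ reporter stimulated by forskolin 10 µM; beta-galactosidase reporter signal reflecting CREB driven transcription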
[6] = biological target: Streptavidin (Streptomyces avidinii) (UniProt P22629); assay: compounds binding control protein streptavidin – biophysical, small-molecule microarray, 635/667 nm fluorescence, artefact control for SMM compound annotation, primary screen (AID 1147); conditions: higher = more signal;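 also: signal reflects streptavidin binding to arrayed compounds as a control protein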
[7] = probe aInhba binding on compound microarray – biochemical, small-molecule microarray, 635/667 nm fluorescence, primary screen (AID 1148); conditions: higher = more signal;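 also: score merges 667nm spot fluorescence with signal-to-noise for antibody binding to printed compounds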
Torsin-1A (Homo sapiens) [8] = biological target: Torsin-1A (Homo sapiens) (UniProt O14656); assay: TOR1A wild-type binding on microarray – cell lysate, small-molecule microarray, lysate, 635/667 nm, primary screen (AID 1149); conditions: COS7 hTOR1A-WT lysate, 635 nm fluorescence, higher = more signal
Torsin-1A (Homo sapiens) [9] = biological target: Torsin-1A (Homo sapiens) (UniProt O14656); assay: torsin A mutant lysate binding on microarrays – cell lysate, small-molecule microarray, COS7 lysate, 635/667 nm fluorescence, primary screen (AID 1150); conditions: COS7 hTOR1A mutant lysate, 635 nm fluorescence, higher = more signal;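 also: score pools 667 nm emission and signal to noise measuring lysate protein binding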
[10] = test system: Sonic hedgehog protein (Shh); assay: Sonic hedgehog microarray binding compounds – biochemical, small-molecule microarray, 635/667 nm fluorescence, primary screen (AID 1151); conditions: 635 nm fluorescence, higher = more signal;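 also: Shh protein binding to compounds spotted on small-molecule microarray slides; score combines spot fluorescence intensity with signal-to-noise across triplicate slides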
[11] = optical density shifts of acrAB sulA E. coli – strain DRC41, OD650, 48 h, E. coli filamentation inducer project, primary screen (AID 1152); conditions: higher = more signal, called active from +8 up or from −8 down;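 also: E. coli MC1000 strain DRC41 lacking acrAB efflux pump and sulA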
[12] = probe aLefty1 binding on compound microarray – biochemical, small-molecule microarray, 635/667 nm fluorescence, primary screen (AID 1153); conditions: higher = more signal;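 also: score merges spot fluorescence with signal-to-noise ratio from the scanned slide images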
[13] = plasmodial surface anion channel blockers, osmotic lysis – cell-based, P. falciparum Indochina, OD700, 1 h, primary screen (AID 1154); conditions: P. falciparum Indochina infected RBC osmotic lysis, higher = more signal, called active from +8 up or from −8 down
[14] = plasmodial surface anion channel blockers, osmotic lysis – cell-based, P. falciparum Indochina, OD700, 2 h, primary screen (AID 1155);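 also: lysis reports solute entry through the parasite surface anion channel PSAC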; conditions: P. falciparum Indochina infected erythrocytes, higher = more signal, called active from +8 up or from −8 down
[15] = changes in parasitized red cell lysis, either direction – P. falciparum Indochina, OD700, 3 h, PSAC antagonist project, primary screen (AID 1156); conditions: P. falciparum-infected erythrocytes, osmotic lysis, higher = more signal, called active from +8 up or from −8 down
[16] = plasmodial surface anion channel blockers, osmotic lysis – cell-based, P. falciparum Indochina, OD700, 18 h, primary screen (AID 1157); conditions: P. falciparum Indochina infected erythrocytes, osmotic lysis OD700, 18 h; higher = more signal, called active from +8 up or from −8 down
[17] = S6 kinase pathway phospho-S6 level changes – cell-based, A549, cytoblot, luminescence, serum-stimulated, primary screen (AID 1158); conditions: 5 h, higher = more signal;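 also: serum-stimulated A549 lung adenocarcinoma cells; signal is phosphorylated S6 detected by cytoblot immunostaining with HRP secondary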
[18] = biological target: NADPH oxidase 2 (Homo sapiens) (UniProt P04839); assay: compounds shifting NOX2 Amplex Red fluorescence – cell-based, HEK293-NOX2, PMA-stimulated, NOX inhibitor project, primary screen (AID 1159); conditions: 45 min, higher = more signal, called active from +8 up or from −8 down; also: test concentration not given here
[19] = biological target: NADPH oxidase 4 (Homo sapiens) (UniProt Q9NPH5); assay: compounds shifting NOX4 Amplex Red fluorescence – cell-based, HEK293-NOX4, tetracycline-induced, NOX inhibitor project, primary screen (AID 1160); conditions: HEK293-NOX4, Amplex Red H2O2 fluorescence, 45 min; higher = more signal, called active from +8 up or from −8 down
[20] = biological target: NADPH oxidase 5 (Homo sapiens) (UniProt Q96PH1); assay: compounds shifting NOX5 Amplex Red fluorescence – cell-based, HEK293-NOX5, NOX inhibitor project, primary screen (AID 1161); conditions: HEK293-NOX5, ionomycin, 45 min, higher = more signal
Sequence of NADPH oxidase 5 (Homo sapiens) (Q96PH1 whole entry, looked up): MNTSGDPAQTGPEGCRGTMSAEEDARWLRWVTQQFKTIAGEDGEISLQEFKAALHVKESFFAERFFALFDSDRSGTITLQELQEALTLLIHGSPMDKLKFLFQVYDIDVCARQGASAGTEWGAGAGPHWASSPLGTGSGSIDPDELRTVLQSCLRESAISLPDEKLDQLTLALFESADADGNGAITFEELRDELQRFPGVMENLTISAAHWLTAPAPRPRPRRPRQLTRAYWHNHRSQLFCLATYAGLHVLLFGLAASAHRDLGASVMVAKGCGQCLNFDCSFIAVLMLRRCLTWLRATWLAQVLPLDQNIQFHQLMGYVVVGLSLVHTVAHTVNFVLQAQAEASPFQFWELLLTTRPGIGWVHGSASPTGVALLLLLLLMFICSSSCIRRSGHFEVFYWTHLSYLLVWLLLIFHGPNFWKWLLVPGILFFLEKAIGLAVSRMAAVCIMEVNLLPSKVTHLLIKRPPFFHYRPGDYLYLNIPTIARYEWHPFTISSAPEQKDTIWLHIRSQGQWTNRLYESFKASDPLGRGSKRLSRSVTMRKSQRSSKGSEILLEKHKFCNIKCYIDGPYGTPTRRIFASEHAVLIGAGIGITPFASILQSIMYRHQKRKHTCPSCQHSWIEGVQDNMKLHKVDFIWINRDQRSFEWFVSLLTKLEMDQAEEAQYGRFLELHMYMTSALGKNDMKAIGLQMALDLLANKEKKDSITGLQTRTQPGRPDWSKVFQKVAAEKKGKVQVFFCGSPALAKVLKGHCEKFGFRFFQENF

Sequence of NADPH oxidase 4 (Homo sapiens) (Q9NPH5 whole entry, looked up): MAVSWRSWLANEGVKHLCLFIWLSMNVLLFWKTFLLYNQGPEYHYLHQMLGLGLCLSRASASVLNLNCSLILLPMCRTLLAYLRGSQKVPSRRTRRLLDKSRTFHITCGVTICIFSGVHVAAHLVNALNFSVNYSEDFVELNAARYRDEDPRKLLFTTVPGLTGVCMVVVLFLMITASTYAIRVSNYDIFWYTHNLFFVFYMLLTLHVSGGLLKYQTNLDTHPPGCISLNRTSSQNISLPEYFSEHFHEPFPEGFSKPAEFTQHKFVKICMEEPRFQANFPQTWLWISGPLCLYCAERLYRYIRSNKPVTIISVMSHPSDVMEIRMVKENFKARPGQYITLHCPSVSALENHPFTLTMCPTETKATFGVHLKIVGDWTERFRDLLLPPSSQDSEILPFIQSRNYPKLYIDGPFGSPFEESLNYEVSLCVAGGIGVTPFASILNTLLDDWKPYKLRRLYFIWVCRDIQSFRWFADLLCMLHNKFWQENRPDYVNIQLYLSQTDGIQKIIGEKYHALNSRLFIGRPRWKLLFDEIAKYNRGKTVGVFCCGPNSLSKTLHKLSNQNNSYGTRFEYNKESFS
Sequence of Streptavidin (Streptomyces avidinii) (P22629 whole entry, looked up): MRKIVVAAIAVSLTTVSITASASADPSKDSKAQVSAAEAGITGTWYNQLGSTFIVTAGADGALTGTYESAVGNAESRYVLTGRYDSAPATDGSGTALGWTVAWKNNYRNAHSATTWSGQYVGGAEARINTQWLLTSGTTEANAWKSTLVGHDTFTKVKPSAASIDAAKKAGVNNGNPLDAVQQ
Sequence of Torsin-1A (Homo sapiens) (O14656 whole entry, looked up): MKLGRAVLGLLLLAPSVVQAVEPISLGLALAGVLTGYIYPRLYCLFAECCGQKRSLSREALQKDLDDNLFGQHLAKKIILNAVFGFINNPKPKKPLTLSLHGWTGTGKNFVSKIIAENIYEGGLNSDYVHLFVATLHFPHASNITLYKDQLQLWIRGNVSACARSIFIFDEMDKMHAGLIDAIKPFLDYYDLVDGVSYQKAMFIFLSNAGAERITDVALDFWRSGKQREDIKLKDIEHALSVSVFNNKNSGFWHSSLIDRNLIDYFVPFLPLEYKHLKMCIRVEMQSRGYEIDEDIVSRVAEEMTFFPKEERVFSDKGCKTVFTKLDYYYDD
Sequence of NADPH oxidase 2 (Homo sapiens) (P04839 whole entry, looked up): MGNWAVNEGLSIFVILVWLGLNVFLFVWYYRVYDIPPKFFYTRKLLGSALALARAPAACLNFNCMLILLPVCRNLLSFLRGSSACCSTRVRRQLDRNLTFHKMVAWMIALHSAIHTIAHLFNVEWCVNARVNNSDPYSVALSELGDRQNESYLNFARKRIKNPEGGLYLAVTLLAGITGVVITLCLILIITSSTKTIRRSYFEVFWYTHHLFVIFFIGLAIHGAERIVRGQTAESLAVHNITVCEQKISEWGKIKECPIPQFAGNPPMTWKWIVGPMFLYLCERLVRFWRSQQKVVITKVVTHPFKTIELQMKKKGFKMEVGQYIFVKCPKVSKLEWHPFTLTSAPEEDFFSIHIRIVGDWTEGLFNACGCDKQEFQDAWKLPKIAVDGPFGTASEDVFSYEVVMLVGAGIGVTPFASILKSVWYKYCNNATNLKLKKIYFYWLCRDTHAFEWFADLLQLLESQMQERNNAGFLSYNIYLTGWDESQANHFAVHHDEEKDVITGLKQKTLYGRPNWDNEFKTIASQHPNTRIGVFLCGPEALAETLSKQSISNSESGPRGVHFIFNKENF

Compound	composite z-score [1]	z-score [2]	z-score [3]	z-score [4]	z-score [5]	composite z-score [6]	composite z-score [7]	composite z-score (Torsin-1A (Homo sapiens) [8])	composite z-score (Torsin-1A (Homo sapiens) [9])	composite z-score [10]	z-score [11]	composite z-score [12]	z-score [13]	z-score [14]	z-score [15]	z-score [16]	z-score [17]	z-score [18]	z-score [19]	z-score [20]
CC(=O)OC[C@H]1O[C@H](CCON=C(C)C)C=C[C@@H]1OC(C)=O	0.0141	0.702 (inactive)	0.249 (inactive)	-0.715 (inactive)	0.383 (inactive)	0.17	-0.038	-0.0297	-0.115	0.427	-1.66 (inactive)	-0.0412	0.158 (inactive)	0.328 (inactive)	-0.599 (inactive)	0.196 (inactive)	-0.71	0.0813 (inactive)	0.151 (inactive)	-0.227
O=C1[C@H]2[C@H]3[C@H](O)[C@H](O)CC(=NOC[C@@H](O)COCc4ccco4)[C@@H]3CC[C@H]2C(=O)N1C1CCCCC1	0.124	-0.234 (inactive)	0.321 (inactive)	3.23 (inactive)	0.148 (inactive)	-0.256	-0.195	3.38	1.25	1.94	0.38 (inactive)	0.0616	7.07 (inactive)	0.409 (inactive)	0.347 (inactive)	0.329 (inactive)	-0.9	-0.0721 (inactive)	0.721 (inactive)	0.475
COC(=O)[C@H](C)NC(=O)CCC1CC(OC(=O)NCc2ccc3c(c2)OCO3)CC2(CCCC(COC(=O)NCc3ccccc3)O2)O1 (stereo not given in full)	0.298	-0.268 (inactive)	-0.801 (inactive)	-0.345 (inactive)	-0.169 (inactive)	0.115	-0.0136	0.283	0.177	1.38	1.07 (inactive)	-0.0061	1.08 (inactive)	0.0056 (inactive)	0.049 (inactive)	0.272 (inactive)	0.307	0.154 (inactive)	1.22 (inactive)	0.654
CO[C@@H]1COC(=O)[C@H](COCc2ccccc2)NC(=O)CC=C[C@@H](C)[C@H](OC)COC(=O)[C@@H](C)NC(=O)CC=C[C@H]1C	-0.128	-0.0313 (inactive)	0.104 (inactive)	0.337 (inactive)	-0.803 (inactive)	-0.801	-0.179	1.53	0.544	1.92	0.52 (inactive)	-0.193	-0.302 (inactive)	-0.0696 (inactive)	0.386 (inactive)	0.131 (inactive)	0.166	-0.74 (inactive)	0.773 (inactive)	0.436
CC(C)(C)N1C(=O)[C@H]2[C@@H]3C(=CC[C@H]2C1=O)C(=O)[C@H]1O[C@H]1[C@H]3O	-0.264	-6.85 (inactive)	0.652 (inactive)	-0.748 (inactive)	-3.08 (inactive)	-0.5	-0.127	1.84	-0.0252	0.981	-0.537 (inactive)	-0.328	-0.23 (inactive)	-1.7 (inactive)	0.0794 (inactive)	-2.24 (inactive)	0.495	-0.593 (inactive)	-0.168 (inactive)	1.22
COC(=O)CC=C[C@@H](C)[C@@H](C=NOC(C)CN1CCCCc2nc(C)c(C)cc21)OC (stereo not given in full)	0.263	-0.211 (inactive)	0.763 (inactive)	1.41 (inactive)	0.802 (inactive)	0.405	-0.239	3.19	2.65	1.79	-0.0952 (inactive)	-0.0501	1.78 (inactive)	0.322 (inactive)	-0.29 (inactive)	0.441 (inactive)	-0.637	-2.01 (inactive)	-0.392 (inactive)	-1.52
O=C1C2=CC[C@H]3C(=O)N(C4CCCCC4)C(=O)[C@H]3[C@H]2[C@H](O)[C@@H]2O[C@H]12	-0.272	-8.35 (active)	-0.366 (inactive)	17.1 (active)	30.1 (active)	-0.408	-0.183	-0.695	-0.53	-0.689	-1.95 (inactive)	-0.245	-0.0599 (inactive)	-0.153 (inactive)	0.215 (inactive)	-1.56 (inactive)	-1.01	0.951 (inactive)	0.3 (inactive)	0.952
C=CC[C@@H]1C=C[C@H](ON=C(C)CCN2CCCCc3nc(C)c(C)cc32)[C@@H](CO)O1	0.291	-1.25 (inactive)	0.701 (inactive)	1.72 (inactive)	0.578 (inactive)	-0.208	-0.179	2.03	1.52	2.05	-0.813 (inactive)	-0.0547	1.07 (inactive)	0.547 (inactive)	0.325 (inactive)	0.392 (inactive)	-0.53	-0.953 (inactive)	-0.352 (inactive)	-0.424
CCOC(=O)[C@H](Cc1ccccc1)NC(=O)CCC1CC(OC(=O)NCc2cccc3ccccc23)CC2(CCCC(COC(=O)NCc3ccc4c(c3)OCO4)O2)O1 (stereo not given in full)	0.123	-0.301 (inactive)	-0.548 (inactive)	-0.0767 (inactive)	-0.0564 (inactive)	-0.0007	-0.0762	0.0755	-0.497	0.466	1.21 (inactive)	0.0686	0.509 (inactive)	-0.255 (inactive)	-0.336 (inactive)	-0.12 (inactive)	0.184	0.691 (inactive)	0.538 (inactive)	0.712
